From PubChem BioAssay AID602476 (National Center for Advancing Translational Sciences (NCATS), 2012)
Inconclusive results are not listed. A call without a number means that no potency is given here. Activity calls are given as the source filed them. Calls follow the shape of the dose curve; as a rule, active = well fitted activation curve with a large enough effect; inconclusive = small, poorly fitted or top-dose-only effect; inactive = flat fitted curve, though single readings scatter.

Experiment: FLuc inhibitory activity for the follow-up compounds in a cell-based translational read-through assay
Conditions: GripTite 293 FLucUGA read-through, luminescence, 48 h; series mostly up to 38.3 µM
Text: NCGC Assay Overview: Firefly (Photinus pyralis) luciferase is one of the most commonly used transcriptional reporters. It is considered one of the more dynamically responsive reporters - that is, responsive to changes in reporter transcription - as it requires no post-translational modifications and is enzymatically active directly after protein synthesis (Wood, 1998). With no endogenous expression in mammalian cells and without the requirement of external excitation, it offers very little background signal, thus generally providing excellent signal to background for most assays. Previous profiling work to determine the prevalence of compounds that affect FLuc enzymatic activity (PubChem AID 411) identified that ~3% of the MLSMR library (then at ~72K) inhibited FLuc (Auld et al., 2008). […] Of the compounds identified in this profile that inhibited FLuc, 151 compounds were selected for further analysis, in an effort to better understand their mode of inhibiting FLuc. The assay described here was to determine the activity of the compounds in a cell-based firefly luciferase reporter gene assay originally designed to identify compounds that enchanced translational read-through of a FLuc cDNA that contained a premature stop codon (Auld et al., 2009; Auld et al., 2010). Compounds that enhance translational read-through or compounds that stabilize FLuc intracellularly are identified as active compounds in the assay.
NCGC Assay Protocol Summary: Reagents: Transient transfection of FlucUGA construct: TransFast Transfection Reagent (Promega #E2431); FLucUGA construct (refer to Auld et al., 2009) #GripTite 293 MSR Cell Line (Invitrogen #R795-07) #Complete growth media: DMEM (Invitrogen #11965), 10% HIFBS, 0.1mM MEM NEAA, 5mL/L pen-strep (of 5000U/mL stock), 600ug/mL Geneticin #Assay media: DMEM without phenol red (Invitrogen #21063), 5% charcoal-stripped HIFBS (Hyclone #SH30071.03), 0.1mM MEM NEAA In-house detection reagent: 300mM Tris-HCl, 300mM Trizma base, 300mM MgCl, 1% Triton-X100, 5mM DTT, 500uM Coenzyme A trilithium salt (Sigma #C3019),450uM ATP (Sigma #A7699), 1mM D-luciferin sodium salt monohydrate (Biosynth #L8240) Control compounds used were two known firefly luciferase inhibitors (3-(5-(3-chlorophenyl)-1,2,4-oxadiazol-3-yl)benzoic acid and 5-(2-fluorophenyl)-3-phenyl-1,2,4-oxadiazole), and DMSO. Assay Summary: Transient transfection of FlucUGA construct: Day 1: GripTite cells were plated in T175 flasks at a density of 1.75 x 10^7 cells/T175 flask in complete growth media without Geneticin and allowed to grow ON in a 37 degrees Celsius incubator. Day 2: Cells in T175 flask were transfected - with 10ug of DNA and 30uL Transfast in 12mL complete growth media without serum and without Geneticin for 4 hours at 37 degrees Celsius. After incubation, cells were trypsinized, spun down, and resuspended to a concentration of 3.3 x 10^5 cells/mL in assay media. 6uL of cells in assay buffer were dispensed at 2000cells/well (3.3 x 10^5 cells/mL) into Greiner solid-white TC-treated 1536-well plates using a Multidrop Combi (Thermo Fisher Scientific). Plates were incubated for one hour at 37 degree Celsius, 95% humidity, 5% CO2. These assay plates were then treated with 23nL of compound or DMSO using a Kalypsys pin tool, which allows for delivery of a 12-point titration of each compound to the assay plate, with a final compound concentration ranging from approximately ~38uM to 0.2nM. Assay plates were then incubated for 48 hours. After incubation, plates were washed three times with DPBS (7uL/well). After the third wash, 6uL of DPBS was added to each well. 3uL of 3X luciferase detection reagent was then added to each well using a flying reagent dispenser (FRD). After a 15 minute incubation to allow for cell lysis, luciferase activity was measured using a ViewLux CCD imager (PerkinElmer), with an average exposure time of 2-12 seconds.

| SMILES | Potency |
| --- | --- |
| CC(C)C(=O)Nc1cccc(C(=O)Nc2ccccc2C(=O)O)c1 | inactive |
| CC(C)(C)NC(=O)c1ccccc1-c1nc2ccccc2s1 | inactive |
| O=C(Nc1ccccc1C(=O)O)c1cccc(S(=O)(=O)Nc2ccc(Br)cc2)c1 | inactive |
| Cc1ccc(C(=O)O/N=C(\N)c2ccccn2)cc1 | 3.56 µM (active) |
| COc1ccc2nc(NC(=O)c3ccco3)sc2c1 | 0.634 µM (active) |
| O=C(Nc1c(Cl)cc(Cl)cc1-c1nc2ccccc2s1)c1ccc(Br)o1 | 3.18 µM (active) |
| CC(=O)Oc1ccc(C(=O)Nc2ccccc2C(=O)Nc2ccc(C(=O)O)cc2)cc1 | inactive |
| CC(C)Oc1ccc(C(=O)Nc2ccc(-c3nc4ccccc4s3)cc2)cc1 | inactive |
| Cc1ccc(C(=O)Nc2ccccc2C(=O)O)cc1S(=O)(=O)N1CCCCCC1 | 14.2 µM (active) |
| CCOc1ccc2nc(NC(=O)c3cc([N+](=O)[O-])ccc3N3CCOCC3)sc2c1 | inactive |
| c1ccc2sc(-c3ccc4c(c3)OCO4)nc2c1 | 1.26 µM (active) |
| Cc1ccc2nc(-c3ccc(N)cc3)sc2c1 | 0.04 µM (active) |
| COc1ccc(Br)cc1C(=O)Nc1ccc(C(=O)O)cc1 | inactive |
| O=C(O)c1cccc(NC(=O)c2cccc(S(=O)(=O)Nc3cccc(F)c3)c2)c1 | inactive |
| COc1cc(OC)cc(C(=O)Nc2ccccc2-c2nc3ccccc3s2)c1 | inactive |
| Cc1ccc2sc(-c3ccc(N)cc3)nc2c1 | 1.59 µM (active) |
